ALR inh = inhibitors of human sulfhydryl oxidase ALR; purified ALR, DTT oxidation, H2O2 HRP-luminol luminescence; P55789; 290,000 tested, 3.8% active; inhibition, % (test concentration not listed);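 active = mean replicate inhibition above about 79%, with every replicate also reaching it, limit read from the data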
NTR1 agonist = activates human neurotensin receptor 1; P30989; NTR1-U2OS beta-arrestin-GFP spot imaging, agonist mode; activation, % at 20 µM; 330,000 tested, 0.17% active; AID 493036;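 active = activation at or above 40% of the spot to cytoplasm intensity ratio, with at least 20 cells analyzed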;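 note: 0% = DMSO without peptide and 100% = 100 nM NTR1 peptide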
Target sequence (P30989 whole entry, looked up): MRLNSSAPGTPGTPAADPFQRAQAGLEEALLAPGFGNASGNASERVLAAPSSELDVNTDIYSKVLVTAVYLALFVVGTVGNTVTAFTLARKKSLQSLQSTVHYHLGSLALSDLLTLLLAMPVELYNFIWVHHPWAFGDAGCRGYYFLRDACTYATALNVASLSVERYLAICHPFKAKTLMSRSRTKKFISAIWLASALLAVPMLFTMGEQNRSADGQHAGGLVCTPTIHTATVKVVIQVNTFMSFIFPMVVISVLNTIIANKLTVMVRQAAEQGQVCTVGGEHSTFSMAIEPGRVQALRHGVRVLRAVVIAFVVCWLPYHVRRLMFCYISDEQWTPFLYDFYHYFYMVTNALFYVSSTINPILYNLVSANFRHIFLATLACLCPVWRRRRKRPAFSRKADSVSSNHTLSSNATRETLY
Cardio protect = modulators protecting cardiomyocytes from myocardial damage. H9c2 cardiomyocytes, H2O2 injury protection, ATPLite, 2 h. protection from H2O2 cell death, % at 20 µM. 360,000 tested, 0.63% active. AID 588492;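 active = compounds giving at least 50% protection of heart cells from peroxide-induced death in the single-dose screen, raw or plate-pattern-corrected value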;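 note: 0% = DMSO wells with peroxide and 100% = DMSO wells without peroxide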
SUMO HTRF inh = SUMOylation inhibition. 290,000 tested, 0.36% active. HTRF SUMOylation assay, SAE1/SAE2 + UBC9, in vitro. inhibition, % at 35 µM. AID 2006. P63279; in the data active = inhibition above about 50%, passing the limit was not always enough
Target sequence (P63279 whole entry, looked up): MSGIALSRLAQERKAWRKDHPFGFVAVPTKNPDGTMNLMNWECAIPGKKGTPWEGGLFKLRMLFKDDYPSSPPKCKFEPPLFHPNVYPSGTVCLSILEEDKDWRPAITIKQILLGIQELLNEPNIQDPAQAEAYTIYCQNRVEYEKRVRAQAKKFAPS
Active calls of the source: *; ? = inconclusive; . = no result given. Sampled rows, rich in hits. Any-hit rate of the full collection: about 3.9%.

SMILES	ALR inh	NTR1 agonist	Cardio protect	SUMO HTRF inh
O=c1[nH]n(Cc2ccccc2)c2ccccc12	99*	0	-5	-6
CCN(CC)S(=O)(=O)c1ccc2c(c1)N(CC(=O)NCC1CCCO1)C(=O)CO2 (stereo not given)	-4	-1	3	11
COc1cc(C(=O)Nc2cc(-c3ccccc3)[nH]n2)cc(OC)c1OC	-11	-2	40	-1
C=C(C)CN=c1scc(C)n1/N=C/c1ccco1	99*	-2	18	6
CC(=O)c1ccc(N2CCN(C(=O)Nc3ccc(Cl)cc3)CC2)cc1	-3	6	-11	-19
N#Cc1c2n(c3c(=S)nc[nH]c13)CCCCC2	93*	-1	11	19
CCOc1ccccc1C(=O)N/N=C/c1cccc2cccnc12	.	2	86*	17
Cc1cc(-c2n[nH]c(=S)n2Cc2ccco2)n(C)n1	-5	2	5	14
Oc1ccc(C2=CSC3=NCCN23)cc1O	100*	1	16	-1
Cc1csc(NC(=O)CSc2nc3ccccc3s2)n1	97*	-1	9	31
CCOC(=O)COc1cc(Br)c(C2NC(=O)NC(C)=C2C(C)=O)cc1OCC (stereo not given)	53	4	39	-1
CN(C)S(=O)(=O)c1ccc(C(=O)Nc2nnc(-c3ccco3)o2)cc1	-1	-1	8	10
COc1ccc(-c2nn(-c3ccccc3F)cc2CNCCn2nc(C)cc2C)cc1	8	-1	-1	-22
CC1=C(CC(=O)NCC(=O)NCC(=O)O)c2cc(F)ccc2/C1=C/c1ccc(S(C)=O)cc1 (stereo not given)	-43	-2	-2	4
CC(=O)Nc1ccc(SCC(=O)N2CCN(S(=O)(=O)c3ccccc3)CC2)cc1	98*	2	3	-3
Cc1c(C(=O)Nc2ccc3nc(N4CCOCC4)sc3c2)oc2ccccc12	-2	20	58*	.
NS(=O)(=O)c1cccc(NC(=O)COC(=O)Cc2n[nH]c(=O)c3ccccc23)c1	-5	1	52*	.
COc1ccc(C(=O)Oc2ccc(F)cc2C(=O)/C=C/c2ccc(OC)c(OC)c2)cc1	8	6	-1	0
O=C(CN1CCC(C(O)(c2ccccc2)c2ccccc2)CC1)Nc1cc(Cl)ccc1Cl	-4	5	-2	-31
COC(=O)c1ccc2[nH]c(CO)c(-c3ccccc3)c2c1	1	2	-2	21
C/C(=N\NC(=O)c1ccc(NS(=O)(=O)c2cccs2)cc1)c1ccc(O)cc1O	99*	2	33	22
Cc1ccc2nc(N3CCC(C(=O)O)CC3)nc(-c3ccccc3)c2c1	5	2	-2	36
CN(C)CCCN1CC(=O)N2[C@@H](Cc3c([nH]c4ccccc34)C2(C)C)C1=O	1	-1	2	10
CN(C)/C=N/c1nc2nccc(-c3cccs3)n2n1	10	0	9	?
COc1cccc(N2CCN(C(=O)NC3CCCCC3)CC2)c1	77*	0	11	5
SMILES	ALR inh	NTR1 agonist	Cardio protect	SUMO HTRF inh
COc1ccc(-n2ccnc(SCC(=O)NCc3ccc(C)cc3)c2=O)cc1Cl	98*	2	-7	.
Cc1ccc(-c2nnc(CSc3nc4cc5c(cc4cc3C)OCO5)o2)cc1	-5	4	-4	-11
S=c1[nH]nc(-c2cccnc2)n1/N=C/c1cccs1	97*	-2	-3	-12
CCCn1cc(C(CC(=O)O)C(=O)O)c2ccccc21 (stereo not given)	1	-1	0	-1
CC[n+]1c(-c2ccccc2)csc1Nc1c(C)n(C)n(-c2ccccc2)c1=O	99*	0	-5	-12
O=C(O)c1cccc(Cn2c(Cl)c(/C=N/Nc3ccccc3)sc2=O)c1	100*	2	-6	29
N#Cc1cnn2c(-c3ccccc3)ccnc12	-5	0	5	50*
Fc1ccccc1Nc1nc2c(s1)CCc1ccccc1-2	.	.	.	19
C[C@H](NC(=O)c1nc[nH]c1C(=O)NCc1ccc(CNC(=O)OC(C)(C)C)cc1)c1ccccc1	-6	19	-12	.
Cc1[nH]n(-c2ccccc2)c(=O)c1/C=N/N1CCOCC1	.	0	3	-1
Cc1ccc(O)c(-c2cc(C(F)(F)C(F)F)[nH]n2)c1	98*	2	-32	17
Cc1cc(C)n(-c2nc3ccccc3n3cnnc23)n1	-4	-1	2	7
Cc1ccc(S(=O)(=O)CCC(=O)Nc2ccccc2C)cc1	-2	0	-1	1
O=c1cnnc(NCc2ccccc2)[nH]1	4	1	0	-4
CCN(CCCNC(=O)C1CCN(S(=O)(=O)N2CCC3(CC2)OCCO3)CC1)c1ccccc1	99*	0	2	11
Cc1cc2c(s1)Nc1ccccc1N=C2N1CCN(C)CC1	94*	0	10	-3
CCOc1cccc(-c2c(C(=O)N/N=C(\C)c3ccccn3)nnn2-c2nonc2N)c1	-2	.	51*	-96
CC1=NN(c2ccccc2)C(=O)C1=Cc1ccccc1	.	.	1	.
Cc1ccc(NC(=S)NNc2ncc(C(F)(F)F)cc2Cl)c(C)c1	6	0	-5	0
COc1ccc(/C=N/NC(=O)C(=O)N2CCCCCC2)cc1O	83*	1	2	2
Cc1cc(NC(=O)CSc2nnc(-c3ccncc3)n2N)ccc1Br	2	-4	2	10
CC(=O)c1cccc(NC(=O)C(C)OC(=O)CCc2nc3ccccc3c(=O)[nH]2)c1 (stereo not given)	0	0	52*	.
S=c1[nH]nc(Nc2cccc3ccccc23)s1	97*	0	-8	10
CNC(=S)N(C)c1ccccc1	2	-2	8	9
C=CCSc1nc(N)c(NC(=O)c2ccco2)c(=O)[nH]1	-1	4	1	.
SMILES	ALR inh	NTR1 agonist	Cardio protect	SUMO HTRF inh
COc1ccc(C2=NN(Cc3ccccc3)C3C(=O)NC(=O)C23)cc1 (stereo not given)	13	1	7	16
Cc1ccc(N2CC(C(=O)Nc3ccc4c(c3)OCO4)CC2=O)cc1 (stereo not given)	-34	1	-1	18
Clc1ccc(CN=C2Nc3ccccc3CS2)cc1	-7	8	-7	-38
CC(=O)N1CCc2cc(S(=O)(=O)NCCC(=O)NCCc3ccccc3)ccc21	.	-4	-7	10
O=C(O)/C=C\C(=O)Nc1ccccc1C#Cc1ccc(Br)cc1	98*	4	0	12
CC(CCc1ccccc1)NC(=O)/C=C/c1ccc(F)cc1 (stereo not given)	0	0	.	20
CCN(CC)c1ccc(/C=N/NC(=O)c2ccoc2C)cc1	.	2	-10	8
Cn1c(-c2cccc([N+](=O)[O-])c2)cnc1NCc1ccc(C#N)cc1	99*	0	21	11
CC(C)OCCCNC(=O)C1CCC(CNS(=O)(=O)c2ccc(Cl)cc2)CC1 (stereo not given)	-4	-3	5	7

Compound activity (PubChem)
